Data as given in PubChem BioAssay AID624330 (Southern Research Specialized Biocontainment Screening …, 2012).
Values joined by “and” are separate entries in the source; they are usually repeats but may differ in a detail not shown here. Equal values may be shown once. The campaign covered roughly 340,000 compounds. About 2,100 (0.62%) were called active.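 How the source made its calls: active means first-screen hits whose inhibition reached a set limit at any dose in the follow-up dose series; inconclusive means inhibition above the set first-screen limit but never retested; inactive means the rest.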 These entries were drawn from the full list. Entries with a potency or affinity are not part of this list.

target: Rac GTPase-activating protein 1 (Homo sapiens) (UniProt Q9H0H5); experiment: blockers of MgcRacGAP-driven Rac1 GTP hydrolysis – biochemical, ADP Hunter fluorescence, primary and confirmatory, confirmation (AID 624330); conditions: MgcRacGAP-stimulated Rac1 GTP hydrolysis, at 30 µM, stronger effect = higher value, GST-tagged Rac1 F28L mutant substrate;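 further: fluorescence reports GDP produced by GAP-driven GTP hydrolysis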
Sequence (Q9H0H5 whole entry, looked up): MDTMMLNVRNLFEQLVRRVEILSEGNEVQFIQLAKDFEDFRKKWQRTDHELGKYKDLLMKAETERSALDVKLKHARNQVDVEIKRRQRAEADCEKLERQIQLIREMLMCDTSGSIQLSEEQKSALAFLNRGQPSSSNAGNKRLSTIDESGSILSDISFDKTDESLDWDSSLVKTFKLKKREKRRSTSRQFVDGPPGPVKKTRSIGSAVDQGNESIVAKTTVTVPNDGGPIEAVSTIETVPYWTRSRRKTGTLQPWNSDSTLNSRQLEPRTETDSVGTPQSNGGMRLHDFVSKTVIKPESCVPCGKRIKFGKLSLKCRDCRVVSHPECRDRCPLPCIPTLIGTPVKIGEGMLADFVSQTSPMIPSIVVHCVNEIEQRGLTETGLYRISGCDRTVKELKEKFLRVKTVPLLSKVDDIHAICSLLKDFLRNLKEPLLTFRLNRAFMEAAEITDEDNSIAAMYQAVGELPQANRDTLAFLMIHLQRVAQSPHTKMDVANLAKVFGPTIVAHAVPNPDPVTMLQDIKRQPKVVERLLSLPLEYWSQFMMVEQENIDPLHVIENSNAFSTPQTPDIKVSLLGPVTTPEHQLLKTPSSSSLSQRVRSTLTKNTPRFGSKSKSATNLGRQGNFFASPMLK

inhibition, inactive:
COc1cccc(NS(=O)(=O)c2c(C)nc3sccn3c2=O)c1 4.23%, CCc1cc(C(=O)NCC(c2ccco2)N2CCCCC2)sc1C (stereo unspecified) 5.34%, Cc1cccc(C(=O)OCC(=O)N2CCCCCC2)c1C 2.72%, CCN(C[C@H]1N[C@@](Cc2ccccc2)(C(=O)OC)[C@H]2C(=O)N(Cc3ccccc3)C(=O)[C@@H]12)C(=O)Nc1ccc(C)cc1 4.71%, CCOC(=O)c1ccc(NC(=S)N2CCC(C(N)=O)(N3CCCCC3)CC2)cc1 -1.44%, CCN(CC)CCSc1nc(O)c(Cc2ccccc2)c(=O)n1-c1ccccc1 2.56%, Cc1ccc(C(=O)NCCCN2CCOCC2)cc1S(=O)(=O)N1CCCCC1 1.84%, Cc1ccccc1NC(=O)C(=O)NCCCN1CCOCC1 4.72%, CN(C)S(=O)(=O)c1cc(NC(=O)CN2CCOCC2)ccc1Cl 2.76%, Cc1ccccc1C(=O)NCC(=O)Nc1ccc(C)c(S(=O)(=O)N2CCCCCC2)c1 -0.01%, O=C(CNCCN1CCOCC1)Nc1ccccc1Sc1ccccc1 24.9%, Cc1ccc(NC(=O)CCl)cc1S(=O)(=O)N1CCCCCC1 4.4%, CCN1CCN(CC(=O)Nc2ccc(Cl)c(S(=O)(=O)N(C)C)c2)CC1 28.1%, Cc1ccc(NC(=O)CN2CCOCC2)cc1S(=O)(=O)N1CCCCC1 7.06%, CC(Oc1cccc(Cl)c1)C(=O)N1CCN(c2ncccn2)CC1 (stereo unspecified) 3.63%, O=C(Nc1ccccc1C(=O)O)c1cc(S(=O)(=O)N2CCOCC2)cs1 3.51%, Cc1ccc(/C=N/N2CCN(C3c4ccccc4-c4ccccc43)CC2)o1 8.36%, COc1ccc(N2CCN(C(=O)c3cc4c(s3)CCCCC4)CC2)cc1 14.7%, COCCn1c(SCC(=O)N2CCCCCC2)nnc1-c1ccco1 3.7%, CCC(CNC(=O)c1c(C)nn(-c2ccccc2)c1Cl)c1ccccc1 (stereo unspecified) -0.7%, Cc1ccc(S(=O)(=O)N2CCCCC2)cc1C(=O)N(C)CCOc1ccccc1 8.29%, O=C(Cn1cnc2c(nnn2-c2ccc(F)cc2)c1=O)NCC1CCCO1 (stereo unspecified) 8.9%, COc1cc(-c2csc(CCn3nc(C)cc3C)n2)cc(OC)c1OC 4.55%, Cc1cc(C)n(CCc2nc3c4ccccc4n(CC#N)c(=O)n3n2)n1 3.22%, COC(=O)C1CCN(S(=O)(=O)Cc2ccccc2Cl)CC1 7.49%, COc1cc(OC)c(OC)cc1C#N 2.13%, COc1cc2c(cc1OC)C1(CCCC1)CNC2C (stereo unspecified) 1.49%, O=C(Nc1ccc(F)cc1)C(NC1CCCCC1)c1ccccc1 (stereo unspecified) 9.33%, COc1ccc(C2=NS(=O)(=O)N(C)C(C(=O)N3CCCCC3C)=C2)cc1 (stereo unspecified) 2.61%, COc1ccc(C(C)C)cc1S(=O)(=O)Nc1ccccn1 -2.56%, COc1ccc(N(C(=O)c2ccncc2)S(=O)(=O)c2cccs2)cc1 5.29%, COc1ccc(C(=O)N(c2ccc(OC)cc2)S(=O)(=O)c2cccs2)cc1 3.2%, O=C(Nc1ccc(-c2nc3ccccc3[nH]2)cc1)c1ccc2c(c1)OCO2 0.3%, COc1ccccc1C1C2=C(N=C3SCC(=O)N31)c1ccccc1CC2 (stereo unspecified) 7%, CCOC(=O)c1cc(-c2ccccc2)nn1CCC#N 8.67%, COc1ccc(OCc2nn3c(Cn4cnc5ccccc54)nnc3s2)cc1 19.9%, Cc1ccnc(SCc2cn3c(C)cccc3n2)n1 0.6%, COc1cc(/C=C/C(=O)OCC(=O)NC2CCS(=O)(=O)C2)ccc1OC(F)F (stereo unspecified) 2.44%, COc1ccc(/C=C/C(=O)OCC(=O)NC2CCS(=O)(=O)C2)cc1 (stereo unspecified) -1.92%, COc1cc(/C=C/C(=O)OCC(=O)NCCC2=CCCCC2)cc(OC)c1OC -10.3%, COc1cc(/C=C/C(=O)OCC(=O)NC2CCCCCCC2)ccc1O 26.5%, COc1ccc(/C=C/C(=O)OCC(=O)NCCC2=CCCCC2)cc1OC 4.2%, COc1cccc(/C=C/C(=O)OCC(=O)NCC2CCCCC2)c1OC -1.97%, CCCSCCCNC(=O)c1ccc(C)c(NC(=O)C2=C(C)OCCS2)c1 6.84%, CCC(=O)N1C(=O)CCN(C(C)=O)c2ccccc21 11.8%, COc1cccc(NC(=O)CN(C)C(=O)C(CCSC)NC(=O)c2ccco2)c1 (stereo unspecified) 1.87%, Cc1nn(C)c(=S)[nH]c1=S -2.65%, O=C(NCc1nc2ccccc2[nH]1)c1cccc(S(=O)(=O)N2CCCCC2)c1 1.53%, COc1cc(/C=N/NC(=O)c2sc(N)c(C#N)c2C)cc(Br)c1O 11.7%, Cc1c(C(=O)N/N=C/c2cccnc2)sc(N)c1C#N 6.19%, COc1ccc(C(=O)NC2=Nc3ccccc3N=C(C)C2c2ccccc2)cc1 (stereo unspecified) 0.78%, Nc1cc(N)nc(SCC(=O)N2CCN(S(=O)(=O)c3ccccc3)CC2)n1 7.76%, c1ccc2c(c1)Nc1cc3ccccc3cc1O2 -1.21%, COc1ccc(/C=N/NC(=O)CCn2nnc3ccccc32)cc1 15.9%, Cc1cccc(C(C)n2nnc3ccccc32)c1O (stereo unspecified) 6.53%, COc1ccc(C(O)c2nc3ccccc3n2C)cc1OC (stereo unspecified) 3.18%, COc1cccc(/C=N/NC(=O)C(C)n2nnc3ccccc32)c1 (stereo unspecified) 9.47%, COc1ccc(/C=N/NC(=O)Cn2nnc3ccccc32)cc1OC 3.04%, CCOc1cc(/C=N\NC(=O)Cn2nnc3ccccc32)ccc1O 28.1%, COc1cccc(/C=N/NC(=O)CCn2nnc3ccccc32)c1 1.99%, COc1ccc(/C=N/NC(=O)C(C)n2nnc3ccccc32)cc1OC (stereo unspecified) 8.77%, O=C(c1ccnc(Cl)c1)N1CCCC(Nc2ccc(F)cc2)C1 (stereo unspecified) 6.71%, CCc1nnc(NC(=O)CSc2nnc(C3CC3)n2C)s1 3.03%, Cc1ccc(OC/C(O)=C(\C#N)c2nc3ccccc3s2)cc1 0.24%, CN(C1CCS(=O)(=O)C1)S(=O)(=O)c1ccc(N2CCCC2=O)cc1 (stereo unspecified) 14.4%, COc1ccc(CCNC(=O)C(=O)NCC2CCCN2S(=O)(=O)c2ccccc2)cc1OC (stereo unspecified) 1.68%, CC(NC(=O)Nc1ccc([N+](=O)[O-])cc1)C(c1cccs1)N1CCCC1 (stereo unspecified) 8.33%, COc1ccc(/C=N/NC(=O)CCn2c3ccccc3c3ccccc32)cc1O 11.7%, COc1ccc(/C=N/NC(=O)CCn2c3ccccc3c3ccccc32)cc1OC -2.76%, COc1ccc(CCc2ccc3cc(OC)ccc3n2)cc1 1.87%, O=C(O)c1ccccc1C(=O)N(Cc1ccccc1)Cc1ccccc1 4%, CC(C)[C@H](N)c1cn([C@@H](CO)C(=O)N2CCNCC2)nn1 6.71%, CCCc1c(C(=O)N/N=C/c2ccc3c(c2)OCO3)nnn1-c1nonc1N 3.5%, CC(C#N)(NC(=O)CN1CCN(S(=O)(=O)c2cccc(F)c2)CC1)C1CC1 (stereo unspecified) 23.8%, COc1ccc(CCC(=O)N2CCN(S(=O)(=O)c3ccc(OC)c([N+](=O)[O-])c3)CC2)cc1 14.3%, Cc1nc2ncnn2c(C)c1CCC(=O)NCCc1ccccc1 3.16%, Cc1ccc([N+](=O)[O-])c2c1C(N1CCCC1)C(C)(C)O2 (stereo unspecified) 5.51%, N#Cc1ccccc1NC(=O)CN1CCN(Cc2ccccc2)CC1 -4.52%, COC(=O)c1ccc(C)c(-n2c(C)cc(C=O)c2C)c1 2.91%, COC(=O)N1CCN(c2ccc(Cl)c(Cl)c2)CC1 6.48%, NC(=O)CN1CCN(c2cccc(Cl)c2)CC1 6.34%, CCOC(=O)N1CCN(c2ccc(Cl)c(Cl)c2)CC1 -6.41%, Clc1cccc(N2CCN(CCCN3CCN(c4ccccc4)CC3)CC2)c1 7.52%, COc1ccc(NC(=O)c2ccc3ccccc3n2)cc1S(=O)(=O)N1CCCCC1 3.75%, O=C(O)C(O)Cc1c[nH]c2ccccc12 (stereo unspecified) 5.43%, Cc1ccc(S(=O)(=O)Nc2ccccc2N=Cc2ccc([N+](=O)[O-])cc2[N+](=O)[O-])cc1 4.67%, O=C(CN1CCN(c2ccccn2)CC1)Nc1nc2ccccc2s1 12.2%, COc1ccc2nc(NC(=O)CN3CCN(C)CC3)sc2c1 14.5%, CCOc1ccc2nc(NC(=O)CN3CCN(CC)CC3)sc2c1 5.24%, CCOC(=O)N1CCN(CC(=O)Nc2nc3ccccc3s2)CC1 -4.03%, O=C(CN1CCN(Cc2ccccc2)CC1)Nc1nc2ccccc2s1 14%, CCCN1CCN(CC(=O)Nc2nc3ccccc3s2)CC1 12.4%, Cc1[nH]nc(N=CC2=C(O)CC(c3ccco3)CC2=O)c1-c1ccccc1 (stereo unspecified) -2.48% and -0.93%, CNC(=O)c1cc(C(=O)c2ccc(F)cc2Cl)c[nH]1 4.17%, CC1CCCCC1NC(=O)C1CC=CCC1C(=O)O (stereo unspecified) -1.3%, CCC1=C(OC(=O)N(CC)CC)N2C(=O)OC(=NCC(=O)OC)[C@]2(Cc2ccccc2)[C@H]2C1=CC[C@H]1C(=O)N(C)C(=O)[C@H]12 0.87%
